Sampled rows, rich in hits. Any-hit rate of the full collection: about 10%.
SW480 rereplic = A quantitative high throughput screen for small molecules that induce DNA re-replication in SW480 colon adenocarcinoma cells | SW480 DNA re-replication, Hoechst DNA content imaging, 48 h | Potency, µM (doses to about 46.1 µM), without a hit: top-dose re-replication activation, actives largely listed as activators | 340,000 tested, 1.8% active | AID 624297, 2012; further: % of control where 0% means no effect; nearly all actives have a fitted effect of over 55% in size
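Readout is total intensity of Hoechst-stained nuclei, excited at 405 nm and collected at 500-530 nm. Compound treatment lasted 48 hr at 37 C in 5% CO2 before staining.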
MCF10A rereplic = A quantitative high throughput screen for small molecules that induce DNA re-replication in MCF 10a normal breast cells. 350,000 tested, 2.9% active. Potency, µM (doses to about 46.1 µM), for inactives: at the top dose activity, positive = re-replication, most hits filed as activators. AID 624296, 2012. MCF 10A DNA re-replication, Hoechst nuclear intensity, 48 h; further: % of control where 0% means no effect; nearly all actives have a fitted effect of over 50% in size
RORgamma inh = qHTS for inhibitors of ROR gamma transcriptional activity; Drosophila S2 Gal4-RORgamma UAS-luciferase reporter, 20 h; Potency, µM (top dose mostly 53.6 µM), without a hit: at the top dose activity change, negative = inhibition, usual class: inhibitors; Nuclear receptor ROR-gamma (Mus musculus), P51450; 310,000 tested, 5.4% active; further: on the % scale 0 is the no-effect control and ±100 the full control effect; nearly all actives have a fitted effect of over 60% in size
Target sequence (P51450 whole entry, looked up, the tested form may be a part): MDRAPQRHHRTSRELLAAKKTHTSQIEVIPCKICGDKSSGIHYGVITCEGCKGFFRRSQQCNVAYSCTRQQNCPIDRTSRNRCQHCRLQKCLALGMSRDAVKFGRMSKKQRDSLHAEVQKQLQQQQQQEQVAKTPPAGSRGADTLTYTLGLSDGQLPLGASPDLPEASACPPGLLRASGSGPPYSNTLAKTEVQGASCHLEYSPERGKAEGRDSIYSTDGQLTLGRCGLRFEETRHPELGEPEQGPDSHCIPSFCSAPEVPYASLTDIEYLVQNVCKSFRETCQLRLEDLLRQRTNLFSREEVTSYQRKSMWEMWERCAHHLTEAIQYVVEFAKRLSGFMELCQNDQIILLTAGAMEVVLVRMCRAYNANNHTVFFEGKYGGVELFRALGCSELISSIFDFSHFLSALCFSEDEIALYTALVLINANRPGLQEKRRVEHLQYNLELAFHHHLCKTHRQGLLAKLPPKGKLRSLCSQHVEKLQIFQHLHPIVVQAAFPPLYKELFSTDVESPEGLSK
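Luminescence from a UAS-regulated Photinus luciferase reporter in stably transfected Drosophila Schneider cells is measured; decreased signal marks ROR gamma inhibition. Fusion expression is induced by 700 uM copper sulfate for 20 hr.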
ELG1 repair inh = qHTS screen for small molecules that inhibit ELG1-dependent DNA repair in human embryonic kidney (HEK293T) cells expressing luciferase-tagged ELG1; Potency, µM (highest dose often 46.1 µM), without a hit: top-dose activity change, negative = inhibition, actives largely listed as inhibitors; 330,000 tested, 2.3% active; AID 504467, 2011; HEK293T ELG1-luciferase reporter, luminescence, 16 h; DNA damage induced by 5-fluorouridine; further: on the % scale 0 is the no-effect control and ±100 the full control effect; nearly all actives have a fitted effect of over 55% in size
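Cells (2,000 per well) received 5-fluorouridine plus test compound or DMSO and were incubated 16 hr at 37 °C, 5% CO2. Luciferase activity was read by luminescence 30 min after ONE-Glo addition; signal suppression marked inhibition of damage-induced ELG1 function.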
VP16 counter = VP16 counterscreen qHTS for inhibitors of ROR gamma transcriptional activity | 310,000 tested, 3.5% active | Drosophila S2 Gal4-VP16 UAS-luciferase, luminescence, 20 h | Potency, µM (series often up to 53.6 µM), without a hit: top-dose activity, negative = inhibition, hits mostly inhibitors;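 further: Gal4-VP16 expression switched on by copper sulfate through the metallothionein promoter; on the % scale 0 is the no-effect control and ±100 the full control effect; nearly all actives have a fitted effect of over 50% in size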
Active calls of the source: *; u = inconclusive; x = no result shown; [ ] = dose if it differs, or a comment. The call rests on the fitted dose curve; in most records, active means well fitted curve in the direction sought with a large enough effect; inconclusive means small, poorly fitted or top-dose-only effect, or another doubt; inactive means no such curve, though single readings can be large; an effect the other way counts as inactive or inconclusive. Potency means the concentration at half of the fitted maximal effect.

SMILES	SW480 rereplic	MCF10A rereplic	RORgamma inh	ELG1 repair inh	VP16 counter
O=C1c2ccccc2C(Cc2ccnc(F)c2)(Cc2ccnc(F)c2)c2ccccc21	x	x	35%	x	1%
Cc1cc2cc(NC(=O)c3ccco3)ccc2[nH]1	-2%	-3%	-39%	u	1%
CCC/C=C(\CCC)C(NP(=O)(c1ccccc1)c1ccccc1)c1ccc(-c2ccccc2)cc1 (stereo unspecified)	x	x	13%	x	u
CCOc1ccc(OCc2ccc(C(=O)Nc3cccnc3)o2)cc1	11%[9.22 µM]	7%	22%	-2%	-8%
CC(NC(=O)NC(N)=O)(C(F)(F)F)C(F)(F)F	0%	-9%	1%	8%	-7%
C=C1C(n2cnc3c(=O)[nH]c(N)nc32)C[C@H](O)[C@H]1CO (stereo partly specified)	-8%	1%	-30%	x	-4%
Cn1nccc1C(=O)Nc1ccc2c(c1)OCO2	-2%	2%	-9%	u	15%
CCOC(=O)N1N=C(c2ccccc2)CC1(O)C(F)(F)F (stereo unspecified)	3%	1%	-15%	u	2%
COc1ccc2oc(-c3ccc(O)cc3)cc(=O)c2c1	x	x	25µM*	x	25µM*
CCOC(=O)CSc1nc2c(sc(=S)n2-c2ccc(CC)cc2)c(=O)[nH]1	-5%	3%	2%	-4%	-3%
CCOc1ccc(/C=N/NC(=O)c2c(C)n(C)c3ccc(OC)cc23)cc1	u	12µM*	u	u	-5%
Cc1cc(C(=O)N/N=C/c2c(C)n(C)c3ccccc23)n[nH]1	232%	-2%	6%	u	0%
COc1ccc(C)cc1Nc1n[n+](-c2ccccc2)c(-c2ccc(OC)c(OC)c2OC)s1	0%	-17%	u	-23%	-15%
CN(C)CC(C)(C)CNC(=S)Nc1ccc(S(=O)(=O)N2CCOCC2)cc1	26µM*	7%	-3%	2%	4%
O=C(Nc1cnn(Cc2ccc(Cl)cc2Cl)c1)c1cc(-c2cccs2)on1	-7%	-11%	-40%	-14%	-22%
CC(C)(C)Nc1c(-c2ccc(O)cc2)nc2ccc(Cl)cn12	-7%	-1%	u	0%	u
COC(=O)C(NC(=O)COc1ccccc1)(Nc1nc2c(s1)CCCC2)C(F)(F)F (stereo unspecified)	-1%	4%	u	-27%	20µM*
CCn1nc(C)c(CNC(=O)c2ccc(OC3CCN(Cc4ccccn4)CC3)cc2)c1C	2%	-2%	-15%	u	7.1µM*
CCOC(=O)c1sc(NC(=O)CSc2nc(C)cc(C)n2)c(C#N)c1C	-1%	u	-2%	-13%	-1%
O=C1c2cccc3cc([N+](=O)[O-])cc(c23)C(=O)N1/N=C/c1ccc(O)cc1O	13µM*	18%	-24%	-13%	u
O=C(Nc1ccccc1N1CCN(C(=O)c2ccccc2)CC1)c1ccc([N+](=O)[O-])o1	u	u	5.6µM*	u	u
O=C(N/N=C/c1ccc(Br)s1)c1cccc([N+](=O)[O-])c1	-8%	u	0.45µM*	-4%	1µM*
CCOC(=O)c1cc2c(=O)n3ccccc3nc2n(CCOC)c1=NC(=O)c1ccncc1	-3%	4%	-11%	u	-12%
O=C(CSC1=Nc2ccccc2C2CC=NN12)Nc1ccc(F)c(F)c1F (stereo unspecified)	5%	21µM*	x	26%	x
CCn1cc(CNC(=O)c2ccc(OC3CCN(Cc4ccccn4)CC3)cc2)cn1	-4%	-1%	u	-19%	-3%
SMILES	SW480 rereplic	MCF10A rereplic	RORgamma inh	ELG1 repair inh	VP16 counter
CSc1ccc(/C=C/C(=O)c2c(O)cc(C)oc2=O)cc1	18µM*	u	u	u	u
Cc1ccc(C)c(-n2c(-c3csc(C)c3C)n[nH]c2=S)c1	-10%	10%	u	-1%	5µM*
CC(C)CC1CCCC12NC(=O)NC2=O (stereo unspecified)	1%	-13%	x	x	x
COc1ccccc1CCNC(=O)c1cc(COc2cccc(C(F)(F)F)c2)on1	-11%	12%	26%	0%	1%
Cc1cccc(NC(=S)NC(=O)Cc2ccccc2)c1C	13%	7%	4µM*	14%	4.5µM*
Cc1cccc(NC(=O)C2CC(=O)N/C(=N/N=C/c3ccco3)S2)c1 (stereo unspecified)	-5%	-5%	-31%	13%	3%
Cn1c(-c2ccc3c(c2)OCO3)cnc1NC(=O)CCC(=O)NCCc1ccccc1	3%	1%	3.2µM*	u	5.6µM*
CO/N=C\c1ccc(C(=O)N2[C@H](c3ccc(C)cc3)[C@@H](C)CC[C@H]2C(=O)OC)cc1	x	x	-1%[10 µM]	x	2%[10 µM]
CCN1CCN(S(=O)(=O)c2ccc(Cl)c(C(=O)NCc3nc4ccccc4[nH]3)c2)CC1	10µM*	u	x	1%	x
C=C(C)COc1ccc(-c2[nH]ncc2Oc2cccc(OC)c2)c(O)c1	u	u	6.3µM*	1%	u
CCc1ccc2c(CN(C)Cc3ccc(OC(F)F)c(OC)c3)cc(=O)oc2c1	1%	u	7%	u	0%
COc1ccc(-c2cnnn2-c2ccc(NC(=O)/C=C/c3ccc(OC)c(OC)c3)cc2)cc1	-1%	2%	-4%	5.8µM*	-16%
Cc1ccc(-n2c(C)cc(C(=O)COC(=O)c3ccc[nH]c3=O)c2C)cc1	-59%	-2%	11µM*	u	x
O=C(COc1ccc([N+](=O)[O-])cc1)NNC(=S)NC(=O)c1ccc(Br)cc1	2%	16%	3.2µM*	-6%	u
Nc1ccc(-n2c(N)c(C(=O)NCc3ccc4c(c3)OCO4)c3nc4ccccc4nc32)cc1	21µM*	16µM*	x	x	x
CCN(Cc1nc2ccccc2c(=O)[nH]1)Cc1cc(=O)oc2cc(OC)ccc12	0%	1%	14µM*	u	16µM*
CC(=O)Nc1ccc(S(=O)(=O)Oc2ccc(C(=S)N3CCC(O)CC3)cc2)cc1	2%	0%	u	u	35µM*
CCN(CC)c1ccc(/C=N/N2C(=O)c3ccccc3C2=O)c(O)c1	-541%	u	32%	u	-10%
Cc1ccc(NC(=O)c2c(C)nc3sc(C(=O)NC4CCCC4)c(N)c3c2-c2ccco2)c(C)c1	19%	16%	-9%	20%	13%
COc1ccc(CN2CCN(C(=O)c3ccc(S(=O)(=O)N4CCCCCC4)cc3)CC2)cc1F	0%	11%	x	6.5µM*	x
COc1ccc(C(=O)N2CCC[C@@]3(CCN(c4cccc(-c5ccccc5)c4)C3)C2)cc1	x	x	27%	x	7%
O=C1NC(=O)C(Cc2c[nH]c3ccccc23)N1 (stereo unspecified)	-13%	-1%	4%	3%	-15%
CC(=O)OC1C(=O)[C@@]2(C)C(O)CC3OC[C@]3(OC(C)=O)C2C(OC(=O)c2ccccc2)[C@]2(O)CC(OC(=O)C(O)C(NC(=O)c3ccccc3)c3ccccc3)C(C)=C1C2(C)C (stereo partly specified)	x	x	u	x	-7%

Compound activity deposited in PubChem by National Center for Advancing Translational Sciences (NCATS).
